Laboratory results: PubChem BioAssay (NCATS)
Records with an inconclusive call do not appear. The source made the active and inactive calls. Calls follow the shape of the dose curve; as a rule, active = well fitted inhibition curve with a large enough effect; inconclusive = small, poorly fitted or top-dose-only effect; inactive = flat fitted curve, though single readings scatter.

How the values were obtained:
Assay in all cases: Cytotoxic Profiling of Annotated Libraries Using Quantitative High-Throughput Screening (AID 1296008); also: nearly all actives have a fitted effect of over 60% in size
Settings in all cases: Five cell lines viability, CellTiter-Glo ATP luminescence, 48-72 h; max response: hits give low values
CRL-7250 = normal cell line; test system: CRL-7250
Summary of the method: (§1)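 Compounds were pin-transferred onto cells and incubated 48 or 72 hr at 37 degree Celsius, 95% humidity. CellTiter-Glo was added, plates sat 10 min at room temperature, then ATP-coupled luminescence was imaged as the viability read-out.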

HEK293 = test system: HEK293
Summary of the method: as §1

HaCat = test system: HaCat
Summary of the method: as §1

KB-3-1 = test system: KB-3-1
Summary of the method: as §1

NIH3T3 = test system: NIH3T3
Summary of the method: as §1

Measured: max response
% is scaled to controls: 0 for no effect and ±100 for the full control effect.

CC(/C=C/C1(O)C(C)CC(O)CC1(C)C)OC1OC(CO)C(O)C(O)C1O (stereo not given)
inactive: CRL-7250 1.42% | HEK293 | HaCat -9.66% | KB-3-1 | NIH3T3

CC1CCC2(C(=O)OC3OC(COC4OC(CO)C(O)C(O)C4O)C(O)C(O)C3O)CCC3(C)C(=CCC4C5(C)CCC(O)C(C)(C(=O)O)C5CCC43C)C2C1(C)O (stereo not given)
inactive: CRL-7250 | HEK293 | HaCat -9.13% | KB-3-1 0.532% | NIH3T3

OC1COC(OCC2OC(OCCc3ccccc3)C(O)C(O)C2O)C(O)C1O (stereo not given)
inactive: CRL-7250 | HEK293 | HaCat -7.45% | KB-3-1 | NIH3T3

CC1(C)OC(=O)C(OCC2CC2)=C1c1ccc(S(C)(=O)=O)cc1
inactive: all assays above

C[C@@H]1CC[C@]2(C(=O)O)CC[C@]3(C(=O)O)C(=CCC4[C@@]5(C)CC[C@H](O[C@@H]6O[C@@H](C)[C@H](O[C@@H]7O[C@H](CO)[C@@H](O)[C@H](O)[C@H]7O)[C@@H](O)[C@H]6O)C(C)(C)C5CC[C@]43C)C2[C@H]1C (stereo not given in full)
inactive: CRL-7250 0.369% | HEK293 | HaCat -0.856% | KB-3-1 | NIH3T3

NC(=O)c1cccc(-c2cc(O)cc(OC(=O)NC3CCCCC3)c2)c1
inactive: CRL-7250 | HEK293 | HaCat | KB-3-1 | NIH3T3 -15.7%

C[C@H]1CC[C@@]2(OC1)O[C@H]1CC3C4CC=C5C[C@H](O)C[C@@H](O[C@@H]6O[C@@H](C)[C@H](O)[C@@H](O)[C@H]6O[C@@H]6O[C@@H](C)[C@H](O)[C@@H](O)[C@H]6O)[C@]5(C)C4CC[C@]3(C)[C@H]1[C@@H]2C (stereo not given in full)
inactive: CRL-7250 -7.49% | HEK293 | HaCat -9.03% | KB-3-1 | NIH3T3 0.342%

C=C1CC[C@@H]2[C@](C)(CC[C@H](O)[C@@]2(C)CCC=C(C)C)[C@@H]1Cc1c[nH]c2ccccc12
inactive: CRL-7250 -8.3% | HEK293 | HaCat -2.84% | KB-3-1 1.09% | NIH3T3

COc1cc(C2OCC3C(c4ccc(OC5OC(CO)C(O)C(O)C5O)c(OC)c4)OCC23)ccc1O (stereo not given)
inactive: CRL-7250 -7.16% | HEK293 | HaCat -4.17% | KB-3-1 -0.0986% | NIH3T3 -0.3%

C[C@]12CC[C@@H]3c4ccc(O[C@@H]5O[C@H](C(=O)O)[C@@H](O)[C@H](O)[C@H]5O)cc4CC[C@H]3[C@@H]1CCC2=O
inactive: CRL-7250 -0.486% | HEK293 | HaCat | KB-3-1 | NIH3T3

CCOC(=O)[C@H](CCc1ccccc1)N[C@@H](C)C(=O)N1C2CCCCC2C[C@H]1C(=O)O (stereo not given in full)
inactive: CRL-7250 | HEK293 | HaCat | KB-3-1 6.12% | NIH3T3

N#CCc1ccc(O)cc1O[C@@H]1O[C@H](CO)[C@@H](O)[C@H](O)[C@H]1O
inactive: CRL-7250 | HEK293 | HaCat -21.9% | KB-3-1 -0.902% | NIH3T3

C=C1CCC2C(C)(C(=O)O)CC(O)CC2(C)C1CC/C(C)=C/C(=O)O (stereo not given)
inactive: CRL-7250 -3.85% | HEK293 | HaCat 3.69% | KB-3-1 5.42% | NIH3T3

CC(=O)OC1C(O)C(C)=C(CCC(C)CC(=O)O)C2(C)CCCC(C)(C)C12 (stereo not given)
inactive: CRL-7250 | HEK293 | HaCat | KB-3-1 0.797% | NIH3T3

C/C=C/C=C/C(CC(=O)O)Nc1ccc(C=O)cc1 (stereo not given)
inactive: CRL-7250 | HEK293 | HaCat | KB-3-1 5.57% | NIH3T3 3.97%

CC12CC34C=CC(=O)C(C)(CCC(=O)O)C3C(CC1C4)O2 (stereo not given)
inactive: CRL-7250 | HEK293 | HaCat | KB-3-1 5.48% | NIH3T3

O=C(COc1ccc(Cl)cc1)NC1CCC(NC(=O)COc2ccc(Cl)cc2)CC1 (stereo not given)
inactive: CRL-7250 2.66% | HEK293 | HaCat | KB-3-1 -4.12% | NIH3T3 -4.22%

O=C1C[C@@H](c2ccc(O)cc2)Oc2cc(O)ccc21
inactive: CRL-7250 -9.15% | HEK293 | HaCat | KB-3-1 3.42% | NIH3T3 1.22%

C=C[C@H]1[C@H](O[C@@H]2O[C@H](CO)[C@@H](O)[C@H](O)[C@H]2O)OC=C(C(=O)OC)[C@H]1C[C@@H]1N[C@H](C(=O)O)Cc2c1[nH]c1ccccc21
inactive: CRL-7250 2.01% | HEK293 | HaCat | KB-3-1 -4.8% | NIH3T3 -2.92%
